FBW7 act – activators of human E3 ligase FBW7. Q969H0. AlphaScreen FBW7–phospho-cyclin E peptide binding, activator screen. normalized activity (activation), % at 26.1 µM. hit rate 0.13% among 650,000. AID 1259310; in the data active = normalized activity above about 1.9%;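 also: purified mutant Fbw7 with reduced substrate affinity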
TEAD-YAP block – TEAD-YAP interaction inhibition | HEK-TIYL cells, TEAD-Gal4/YAP UAS-luciferase luminescence | inhibition, % at 9.12 µM | hit rate 1.4% among 640,000 | AID 1259422; in the data active = inhibition above about 32%;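 also: 0% = median of test compound wells and 100% = reference inhibitor wells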
MITF primary – blocks human microphthalmia-associated transcription factor; O75030; AlphaScreen MITF homodimerization, bead proximity signal; inhibition, % at 2.6 µM; hit rate 0.91% among 650,000; in the data active = inhibition above about 50%;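 also: 0% = vehicle wells with protein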
GPR151 activ – human GPR151 activation. Q8TDV0. PathHunter beta-arrestin GPR151 cells, luminescence. activation, % at 11.2 µM. hit rate 1% among 650,000; in the data active = activation above about 4.9%;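 also: 0% = median of compound wells and 100% = cells with positive control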
Target sequence (Q8TDV0 whole entry, looked up): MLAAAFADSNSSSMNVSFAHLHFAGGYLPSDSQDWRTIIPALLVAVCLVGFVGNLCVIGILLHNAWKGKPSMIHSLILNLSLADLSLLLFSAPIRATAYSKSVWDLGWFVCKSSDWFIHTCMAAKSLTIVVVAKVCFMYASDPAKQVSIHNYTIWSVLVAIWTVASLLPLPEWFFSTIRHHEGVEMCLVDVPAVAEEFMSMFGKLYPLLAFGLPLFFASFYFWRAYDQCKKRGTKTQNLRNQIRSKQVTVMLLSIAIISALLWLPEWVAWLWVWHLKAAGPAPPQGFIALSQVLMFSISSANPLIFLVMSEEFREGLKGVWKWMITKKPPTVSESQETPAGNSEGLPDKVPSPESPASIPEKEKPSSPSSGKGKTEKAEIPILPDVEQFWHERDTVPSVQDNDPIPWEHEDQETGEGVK
Starred values were filed as active, the others as inactive. In the library only some 3.4% were active in any assay of this set; here they are far more common.

SMILES	FBW7 act	TEAD-YAP block	MITF primary	GPR151 activ
N#Cc1ccccc1Cn1c(-c2ccc(F)cc2)noc1=O	0	4	-7	-1
COc1ccc(/C=C/c2ccc3cccc(OC(C)=O)c3n2)cc1OC(C)=O	0	75*	17	-4
CC(C)(C)c1ccc(C(=O)Nc2ccc(S(=O)(=O)N3CCCCC3c3cccnc3)cc2)cc1 (stereo not drawn)	0	43*	-8	-1
O=C(N/N=C/c1c(O)ccc2ccccc12)c1[nH]ncc1Br	-1	42*	26	0
CNC(=O)c1ccccc1Nc1cc(NC(=O)Cc2ccc(N)cc2)ncc1C(F)(F)F	1	79*	-17	-1
Cc1cc(OCCN2CCCC2)ccc1[N+](=O)[O-]	0	-5	24	1
Cc1ccc2sc(-c3ccc(N)cc3)nc2c1	0	87*	7	-8
O=C(Cc1cccs1)Nc1ccc(NC(=O)c2cccs2)cc1	0	-35	-4	1
Cc1nc2sccn2c1C(=O)N1CCN(c2cccc(C(F)(F)F)c2)CC1	1	58*	14	-1
O=C(c1ccccc1)N1CCN(CC2CC=CCC2)CC1 (stereo not drawn)	0	-4	41	-1
CCOC(=O)CSc1nc(N)c(C#N)c(-c2ccccc2Cl)c1C#N	0	-4	-3	2
O=C(c1ccc(-n2cccc2)cc1)N1CCN(Cc2csc(-c3ccccc3)n2)CC1	-1	60*	42	0
Cc1cc(C)cc(Oc2c(C(F)(F)F)oc3c(CN4CCCCC4)c(O)ccc3c2=O)c1	0	-3	14	-2
O=C(Nc1noc2ccccc12)c1ccccc1	0	51*	-10	-8
CCc1nn2c(NCc3cccnc3)cc(C)nc2c1-c1ccc(F)cc1	0	5	-15	-1
Cc1cc2cc(C(=O)N3CCC(N4CCC(C(=O)NC(C)C)CC4)CC3)ccc2o1	0	5	-1	0
O=c1ccc2cc(S(=O)(=O)NCc3ccco3)ccc2o1	0	-1	-41	1
O=C(NCCc1ccccc1)c1cc(F)c(F)cc1Cl	1	34*	6	-2
Nc1nonc1C(=O)N/N=C/c1cc(Cl)cc(Cl)c1O	-1	9	68*	2
Cc1cc(C)cc(OCC(=O)Nc2ccc(F)c([N+](=O)[O-])c2)c1	0	37*	3	4
CCCS(=O)(=O)N1CCN(Cc2ccc(SC)cc2)CC1	0	13	44	2
Cc1ccccc1N=CC1=C(O)c2ccccc2C1=O	0	87*	7	0
O=C(NCC1Cc2cc(Cl)cc(-c3ncccn3)c2O1)c1ccc(N2CCCC2)cc1 (stereo not drawn)	0	46*	2	-1
N#CC1=C(N)Oc2ccc3ccccc3c2C1c1cccc(F)c1 (stereo not drawn)	0	56*	1	-2
O=S(=O)(Nc1cccc(N2CCC(NCCn3ccnc3)CC2)c1)c1ccc(F)cc1	0	6	-2	0
SMILES	FBW7 act	TEAD-YAP block	MITF primary	GPR151 activ
Brc1ccc(-c2ccc(C3CCCCC3)cn2)cc1	0	63*	6	1
N#Cc1c(NC(=O)CSc2ncn[nH]2)sc2c1CCCCC2	0	68*	-5	-5
O=C(CC1C(=O)N(c2ccccc2)C(=O)N1C1CCCCC1)Nc1ccc(F)cc1 (stereo not drawn)	0	-1	0	1
C[C@@H]1CN(C(=O)Nc2cccc(Nc3nccc(-c4ccc(N5CCC(O)CC5)c(C#N)c4)n3)c2)C[C@H](C)O1	1	40*	15	-1
O=c1c(O[C@@H]2O[C@H](CO)[C@H](O)[C@H](O)[C@H]2O)c(-c2ccc(O)c(O)c2)oc2cc(O)cc(O)c12	0	-7	-9	0
CN=c1scc(-c2ccccc2F)n1/N=C/c1ccc2c(c1)OCO2	0	94*	14	-10
COc1ccc(O)c(/C=N/NC(=S)Nc2cccc(C(=O)O)c2)c1	-1	6	104*	-2
COc1ccc(-c2noc(NCc3ccc4c(c3)OCO4)n2)cc1OC	0	-3	5	0
CCCN(C(=O)c1ccc(Cl)cc1)c1c(C)n(C)n(-c2ccccc2)c1=O	3.2*	-6	3	-1
Cc1cc(NNC(=O)c2ccccc2Cl)c2cccc(C)c2n1	0	40*	-11	0
Brc1ccc(-c2cn3c4ccccc4nc3n2CCCNC2CCCCC2)cc1	6.2*	4	-1	0
CSc1cccc(Nc2nnc(-c3cc4c(CO)cnc(C)c4oc3=O)s2)c1	1	10	13	-1
O=C(NCCCN1CCCC1=O)c1cc(COc2ccc3ncccc3c2)on1	0	37*	-10	1
Cc1nc2ccc(C(=O)N3c4ccccc4CC3C)cc2s1 (stereo not drawn)	0	42*	17	-1
Oc1ccc(Br)cc1CNc1nc2ccccc2[nH]1	0	-10	74*	0
O=C(CN1CC[n+]2c(-c3cccs3)csc21)c1ccccc1	0	32*	9	0
COc1ccc(NC(=O)COc2ccc(-c3ccccc3)cc2)c([N+](=O)[O-])c1	0	5	9	0
O=S(=O)(c1cccc2nonc12)N1CCC2(CC1)Nc1ccccc1-n1cccc12	0	7	8	0
CCOc1ccc2ccccc2c1/C=C1/C(=O)NC(=S)N(Cc2ccco2)C1=O	-1	-18	77*	-1
OC(CNCCNCC(O)COc1ccccc1)COc1ccccc1 (stereo not drawn)	0	7	19	-1
O=C(CSc1nc2ccccc2[nH]1)Nc1ccc(Cl)cc1O	1	35*	12	-2
COc1cc(OC)cc(C(=O)Nc2ccc(N3CCN(C(=O)C(C)C)CC3)cc2)c1	0	47*	-2	-1
Cc1cc(C)nc(NS(=O)(=O)c2ccc(NC(=O)c3sc4nc5c(cc4c3N)CCCCC5)cc2)n1	0	-6	14	-1
CCCOC(=O)C(C)Oc1ccc2c(=O)c(Oc3cc(C)cc(C)c3)c(C(F)(F)F)oc2c1 (stereo not drawn)	0	2	-1	0
O=C(CNc1cccc2ccccc12)N/N=C/c1cc(Br)ccc1O	0	34*	9	0
SMILES	FBW7 act	TEAD-YAP block	MITF primary	GPR151 activ
O=C1C(=O)N(Cc2cccc3ccccc23)c2ccc([N+](=O)[O-])cc21	0	35*	15	-1
O=C(COc1ccc(Cl)cc1)N(Cc1cccs1)C1CCS(=O)(=O)C1 (stereo not drawn)	0	-1	-4	0
FC(F)(F)c1ccc(Cn2cnc3c(NC4CC4)nc(-c4csc5ccccc45)nc32)cc1	0	-6	4	1
O=CN1CCN(Cc2ccc(Cl)cc2)CC1	0	12	50	1
CC(C)CC(C(=O)O)N1C(=O)/C(=C\c2ccco2)SC1=S (stereo not drawn)	-1	-1	58*	0
Cc1ccc2c(C)nc(N3CCCC(NC4CCOC4)CC3)nc2c1 (stereo not drawn)	0	-5	-7	0
Nc1c(C(=O)N2CCOCC2)sc2nc(-c3ccccc3)cc(C(F)(F)F)c12	2.8*	-9	6	-1
O=C(N/N=C/c1cc(I)ccc1O)c1ccccc1O	0	67*	-10	0
CC(C)OC(=O)CSc1nc2c(c(-c3ccc(O)cc3)c1C#N)CCCC2	0	48*	4	1
O=c1c(Cl)c(Cl)cnn1-c1ccc(Cl)c(C(F)(F)F)c1	0	86*	4	2
